This is one part of a sample in which hits are shown more often than they occur.
TbPYK inhibitor: inhibitors of Trypanosoma brucei pyruvate kinase; Q57TT1; TbPYK enzyme, Kinase-Glo Plus ATP luminescence, 45 min; Potency, µM (top dose mostly 76.8 µM), hits mostly inhibitors; actives 0.12% (n = 410,000); AID 624173; further: nearly all actives have a fitted effect of over 50% in size
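Assay buffer: 50 mM TEA pH 7.2, 100 mM KCl, 10 mM MgCl2, 0.05% BSA, 0.01% Tween-20. Pyruvate kinase from T. brucei plus substrate met compound, then ADP (130 uM final). Luminescence was read post 45 min RT.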
LmPK inh: LmPK (Leishmania mexicana) enzyme inhibition | actives 0.37% (n = 290,000) | Potency, µM (series often up to 57.5 µM), usual class: inhibitors | purified LmPK, Kinase-Glo ATP luminescence, 1 h
Target sequence (Q27686 whole entry, looked up): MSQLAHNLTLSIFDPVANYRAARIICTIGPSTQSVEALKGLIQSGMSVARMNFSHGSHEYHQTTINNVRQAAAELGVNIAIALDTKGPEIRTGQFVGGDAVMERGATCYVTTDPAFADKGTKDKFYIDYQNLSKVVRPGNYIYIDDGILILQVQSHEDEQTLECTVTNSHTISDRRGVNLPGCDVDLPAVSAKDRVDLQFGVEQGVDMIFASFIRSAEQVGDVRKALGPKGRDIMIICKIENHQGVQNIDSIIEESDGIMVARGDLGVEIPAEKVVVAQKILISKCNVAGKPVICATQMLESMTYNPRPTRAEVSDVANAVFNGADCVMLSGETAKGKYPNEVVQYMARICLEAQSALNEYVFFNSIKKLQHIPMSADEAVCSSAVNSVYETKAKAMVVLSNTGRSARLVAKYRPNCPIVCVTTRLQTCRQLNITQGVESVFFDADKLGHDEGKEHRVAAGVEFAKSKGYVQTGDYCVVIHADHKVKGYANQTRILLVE
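ATP generated from ADP (0.1 mM) and PEP (0.5 mM) by 0.1 nM LmPK over 1 h at room temperature (pH 7.2 imidazole buffer) was detected by coupled luciferase luminescence. Values were normalized to uninhibited and no-enzyme wells.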
CHX counter: counter-screen for Shiga toxin inhibitors: cycloheximide protein synthesis inhibition; actives 12% (n = 300,000); AID 2314; max response, %; cell reporter, cycloheximide protein synthesis inhibition counterscreen; in the data active means max response mostly above about 13%, no sharp cut-off; inactive means mostly below about 14%; further: read at 38.3 µM for the half of the compounds with a filed dose
FBPA Giardia inh: inhibitors of Giardia lamblia fructose-1,6-bisphosphate aldolase; AID 2451; actives 0.71% (n = 290,000); A8B2U2; purified Giardia FBPA; Potency, µM (highest dose often 59.6 µM), hits mostly inhibitors; further: nearly all actives have a fitted effect of over 55% in size
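Giardia FBPA (40 nM reagent) was preincubated 10 min at RT with compound (up to 57.5 uM final), then substrate plus GAPDH/TPI/NAD/arsenate coupling system with diaphorase/resazurin was added; resorufin fluorescence (525/598 nm) was read after 20 min.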
Shiga inhibitor: inhibitors of Shiga toxin in Vero cells. actives 9.2% (n = 290,000). inhibition, % at 38.7 µM. Vero cells, Shiga toxin protein synthesis inhibition reporter; in the data active means inhibition mostly above about 28%, no sharp cut-off; inactive means mostly below about 43%
Sm TGR block: S. mansoni TGR enzyme inhibition. Q962Y6. purified TGR, DTNB reduction, TNB absorbance 405 nm. Potency, µM (top dose mostly 114 µM), usual class: inhibitors. actives 3% (n = 360,000); further: nearly all actives have a fitted effect of over 60% in size
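First, TGR (20 nM dispensed) and NADPH were mixed with compound. Second, a 15 min room-temperature incubation followed. Third, further NADPH and then DTNB were added to start the reaction. Finally, TNB absorbance was monitored kinetically.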
A number is an active result; 0 = inactive; ? = inconclusive; - = not tested or not shown; + = active, no number; ! = not active in a repeat; [ ] = remark or other dose. Unless noted, the call rests on the fitted dose curve; in most records, active means well fitted curve in the direction sought with a large enough effect; inconclusive means small, poorly fitted or top-dose-only effect, or another doubt; inactive means no such curve, though single readings can be large; an effect the other way counts as inactive or inconclusive.

SMILES	TbPYK inhibitor	LmPK inh	CHX counter	FBPA Giardia inh	Shiga inhibitor	Sm TGR block
Cc1ccc(NC(=O)C2=C(c3ccccc3)S(=O)(=O)CCS2(=O)=O)cc1	0	0	34	0	0	0.32µM
CCOC(=O)C1CCCN(Cc2nc(CC3CC3)no2)C1 (stereo not drawn)	0	0	0	0	0	0
Cc1ccc(C)c(OCC(O)CNC2CCCC2)c1 (stereo not drawn)	0	0	0	0	0	0
Cc1c(Cl)cccc1NC(=O)CN1C(=O)COc2ccc(S(=O)(=O)N3CCCCCC3)cc21	0	-	-	-	-	0
NS(=O)(=O)c1ccc(CNC(=O)C2CCCN2C(=O)c2cccs2)cc1 (stereo not drawn)	0	-	-	-	-	-
COC(=O)C1=C(C)N(Cc2ccccc2)C2=C(C(=O)c3ccccc3)C(c3ccccc3)[C@@](O)(C(=O)OC)C(=O)N2C1c1ccccc1 (stereo partly drawn)	-	-	-	0[12.9 µM]	-	-
COc1ccc(NC(=O)N2CCCC3(CCN(C(=O)c4cnccn4)CC3)C2)cc1	0	-	-	0	-	-
CCc1nnc(NS(=O)(=O)c2ccc(NCc3cc(Br)ccc3O)cc2)s1	0	0	0	-	0	0
COc1ccc2c(c1)C(=O)[C@H](OC(=O)NCc1ccc3c(c1)OCO3)[C@@H](c1ccc(OC)c(Br)c1)O2	-	-	-	0	-	-
C=CCNC(=S)Nc1cccc(NC(=S)NCC=C)c1	0	0	0	0	0	?
CCOc1ccc(-n2cc(-c3ccccc3)c3c(NCCc4ccccc4)ncnc32)cc1	0	-	-	-	-	0
CCOc1cccc2sc(NC(=O)c3ccc(S(=O)(=O)N4CCCCC4C)cc3)nc12 (stereo not drawn)	0	-	-	-	-	0
N/C(=N\OC(=O)COc1ccccc1)c1ccc(Cl)cc1	0	0	0	0	0	0
FC(F)Oc1ccc(NC(=S)Nc2ccc3cn[nH]c3c2)cc1	0	0	0	0	0	0
COC(=O)[C@@H](NC(=O)N1CCc2nc(COc3ccccc3)c3c(c2C1)CO[C@@H](C)C3)C(C)C	-	0[11.5 µM]	-	0[12.9 µM]	-	-
NS(=O)(=O)c1ccc(NC(=O)COC(=O)C2CCCCC2)cc1	0	0	33	0	40	0
N/C(=N\OC(=O)CCCc1ccccc1)c1ccc(Br)cc1	0	0	0	-	0	0
O=C(CCc1nnc(-c2ccc3c(c2)OCO3)o1)NCCc1ccccc1F	?	0	0	0	0	0
Nc1nonc1C(=O)N/N=C\c1cc2c(cc1Cl)OCO2	0	0	44	-	42	0
O=C(CN1CC(=O)Nc2ccccc21)Nc1ccc(F)c(F)c1	0	0	30	?	75	32µM
CC1=C(C(=O)Nc2ccccn2)C(c2ccc(Cl)cc2)NC(=S)N1 (stereo not drawn)	0	0	46	0	72	0
CC(/C=C/c1ccccc1)=N\NC(N)=S	0	0	26.8	0	52.5	0
Cc1cccc2nc(CSCc3ccco3)cn12	0	0	31	?	82	28µM
O=C(Cc1ccccc1)OCCN1CCCCC1	0	0	0	0	0	0
Cc1cccc(-n2ncc3c2CCCC3NC(=O)Cn2cccn2)c1C (stereo not drawn)	0	0	19	-	0	0
SMILES	TbPYK inhibitor	LmPK inh	CHX counter	FBPA Giardia inh	Shiga inhibitor	Sm TGR block
Cc1cccc(CNC(=O)c2ccccc2N)c1	0	0	20	0	0	0
Clc1ccccc1CNCCCSc1nnnn1-c1ccccc1	0	-	-	-	-	0
CC(C)CC1NC(=O)N(CC(=O)Nc2ccccc2-c2ccccc2)C1=O (stereo not drawn)	0	0	0	0	0	2.2µM
Cc1ccc2oc(=O)c3c4cc(O)c(O)cc4oc3c2c1	-	-	-	0	-	-
COc1cccc(C(=O)Nc2cc(C)on2)c1OC	0	0	49	0	76	0
COc1ccc(NC(=O)Nc2ccc(Br)cn2)cc1	0	0	0	0	77	0
COc1ccc(-c2noc(CCC(=O)NCCN(C)Cc3ccccc3)n2)cc1	0	0	0	0	0	89µM
COc1ccccc1N1CCN(/N=C\c2ccc(C)o2)CC1	0	0	0	0	100	0
COc1cc(C(=O)Nc2cc(C)ccn2)ccc1OCC(=O)N1CCOCC1	0	0	41.6	-	50.9	0
c1cncc(-c2nc3ccccc3[nH]2)c1	0	0	37!	0	71!	0
O=C(c1ccc(F)cc1)c1ccc(N2CCCCC2)cc1	0	0	61	0	97	0

Source: PubChem (National Center for Advancing Translational Sciences (NCATS))
